Of roughly 7,900 targets only a part is listed; those with a hit were picked by preference. About 0.6% of all pairs of compound and target were hits.
Each target was assayed with C=CC(=O)N1CCC[C@@H](n2nc(-c3ccc(Oc4ccccc4)cc3)c3c(N)ncnc32)C1 [ibrutinib] (assay: log2 fold change, soluble protein after heating vs DMSO (PISA); higher = thermal stabilisation; K562 cells, 10 uM, 30 min; active = over 0.2 and 3.5 SD of the protein, either way, in both replicates (recomputed)).
How it was run: (§1)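 K562 cells at 2×10^6 cells/mL were treated with 10 μM compound for 30 min. Aliquots were heated for 3 min across 48°C-58°C, pooled, and extracted in PBS with 0.5% NP-40 at 4°C; soluble protein was the supernatant after 21,000xg for 90 min. Soluble protein was quantified by TMTpro 16plex LC-MS/MS with channel sums equalised, and reported as log2 fold change in thermal stability against DMSO controls, with values from duplicates.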

Sequence of UniProt Q5T8P6 (Q5T8P6 whole entry, looked up): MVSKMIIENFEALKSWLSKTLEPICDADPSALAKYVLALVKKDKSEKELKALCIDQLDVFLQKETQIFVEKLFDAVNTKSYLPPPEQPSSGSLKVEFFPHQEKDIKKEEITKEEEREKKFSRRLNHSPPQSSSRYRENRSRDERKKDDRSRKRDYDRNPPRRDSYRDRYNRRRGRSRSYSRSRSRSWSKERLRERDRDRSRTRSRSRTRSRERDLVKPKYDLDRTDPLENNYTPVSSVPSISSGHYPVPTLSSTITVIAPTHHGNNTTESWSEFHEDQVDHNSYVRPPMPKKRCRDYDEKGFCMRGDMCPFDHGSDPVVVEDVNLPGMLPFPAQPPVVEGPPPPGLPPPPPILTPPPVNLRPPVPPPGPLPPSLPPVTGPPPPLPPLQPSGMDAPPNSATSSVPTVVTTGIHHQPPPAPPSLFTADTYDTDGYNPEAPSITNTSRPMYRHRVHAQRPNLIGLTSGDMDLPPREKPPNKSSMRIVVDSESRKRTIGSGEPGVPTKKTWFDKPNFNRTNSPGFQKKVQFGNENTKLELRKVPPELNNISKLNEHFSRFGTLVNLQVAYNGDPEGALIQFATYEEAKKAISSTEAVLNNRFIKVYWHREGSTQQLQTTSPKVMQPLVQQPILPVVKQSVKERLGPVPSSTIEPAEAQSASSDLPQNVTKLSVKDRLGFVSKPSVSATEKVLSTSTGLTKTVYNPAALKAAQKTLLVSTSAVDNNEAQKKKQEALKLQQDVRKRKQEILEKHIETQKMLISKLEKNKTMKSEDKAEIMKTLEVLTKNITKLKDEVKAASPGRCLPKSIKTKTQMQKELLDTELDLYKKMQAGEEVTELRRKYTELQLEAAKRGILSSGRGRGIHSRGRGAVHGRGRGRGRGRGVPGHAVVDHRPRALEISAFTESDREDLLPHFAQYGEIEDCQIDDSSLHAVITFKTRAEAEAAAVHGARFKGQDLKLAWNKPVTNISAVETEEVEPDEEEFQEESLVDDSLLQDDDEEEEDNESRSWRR
Sequence of UniProt Q86TU7 (Q86TU7 whole entry, looked up): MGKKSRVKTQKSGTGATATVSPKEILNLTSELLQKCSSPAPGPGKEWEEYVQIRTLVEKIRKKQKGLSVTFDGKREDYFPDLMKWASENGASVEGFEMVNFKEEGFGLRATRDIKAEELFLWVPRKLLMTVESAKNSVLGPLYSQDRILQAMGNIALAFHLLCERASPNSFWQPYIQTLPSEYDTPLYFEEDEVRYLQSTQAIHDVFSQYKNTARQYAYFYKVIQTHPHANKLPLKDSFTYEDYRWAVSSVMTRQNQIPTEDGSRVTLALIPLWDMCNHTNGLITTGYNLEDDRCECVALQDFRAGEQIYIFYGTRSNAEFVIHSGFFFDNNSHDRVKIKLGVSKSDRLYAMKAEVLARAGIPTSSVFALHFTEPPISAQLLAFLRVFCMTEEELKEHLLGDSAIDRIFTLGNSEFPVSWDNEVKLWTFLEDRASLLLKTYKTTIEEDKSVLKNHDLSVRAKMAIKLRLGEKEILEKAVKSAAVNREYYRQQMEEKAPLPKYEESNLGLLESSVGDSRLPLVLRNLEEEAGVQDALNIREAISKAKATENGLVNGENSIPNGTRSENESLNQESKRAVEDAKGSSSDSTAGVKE
Sequence of UniProt Q9NQG5 (Q9NQG5 whole entry, looked up): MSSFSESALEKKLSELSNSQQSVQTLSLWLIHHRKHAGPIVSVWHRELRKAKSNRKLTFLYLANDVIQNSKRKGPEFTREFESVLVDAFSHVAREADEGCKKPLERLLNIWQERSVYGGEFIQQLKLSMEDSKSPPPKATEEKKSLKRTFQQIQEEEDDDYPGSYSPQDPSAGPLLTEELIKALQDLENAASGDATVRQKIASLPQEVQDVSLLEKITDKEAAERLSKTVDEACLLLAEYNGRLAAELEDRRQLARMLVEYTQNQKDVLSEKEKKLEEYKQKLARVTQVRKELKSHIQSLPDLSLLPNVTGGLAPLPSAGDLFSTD
Sequence of UniProt O15027 (O15027 whole entry, looked up): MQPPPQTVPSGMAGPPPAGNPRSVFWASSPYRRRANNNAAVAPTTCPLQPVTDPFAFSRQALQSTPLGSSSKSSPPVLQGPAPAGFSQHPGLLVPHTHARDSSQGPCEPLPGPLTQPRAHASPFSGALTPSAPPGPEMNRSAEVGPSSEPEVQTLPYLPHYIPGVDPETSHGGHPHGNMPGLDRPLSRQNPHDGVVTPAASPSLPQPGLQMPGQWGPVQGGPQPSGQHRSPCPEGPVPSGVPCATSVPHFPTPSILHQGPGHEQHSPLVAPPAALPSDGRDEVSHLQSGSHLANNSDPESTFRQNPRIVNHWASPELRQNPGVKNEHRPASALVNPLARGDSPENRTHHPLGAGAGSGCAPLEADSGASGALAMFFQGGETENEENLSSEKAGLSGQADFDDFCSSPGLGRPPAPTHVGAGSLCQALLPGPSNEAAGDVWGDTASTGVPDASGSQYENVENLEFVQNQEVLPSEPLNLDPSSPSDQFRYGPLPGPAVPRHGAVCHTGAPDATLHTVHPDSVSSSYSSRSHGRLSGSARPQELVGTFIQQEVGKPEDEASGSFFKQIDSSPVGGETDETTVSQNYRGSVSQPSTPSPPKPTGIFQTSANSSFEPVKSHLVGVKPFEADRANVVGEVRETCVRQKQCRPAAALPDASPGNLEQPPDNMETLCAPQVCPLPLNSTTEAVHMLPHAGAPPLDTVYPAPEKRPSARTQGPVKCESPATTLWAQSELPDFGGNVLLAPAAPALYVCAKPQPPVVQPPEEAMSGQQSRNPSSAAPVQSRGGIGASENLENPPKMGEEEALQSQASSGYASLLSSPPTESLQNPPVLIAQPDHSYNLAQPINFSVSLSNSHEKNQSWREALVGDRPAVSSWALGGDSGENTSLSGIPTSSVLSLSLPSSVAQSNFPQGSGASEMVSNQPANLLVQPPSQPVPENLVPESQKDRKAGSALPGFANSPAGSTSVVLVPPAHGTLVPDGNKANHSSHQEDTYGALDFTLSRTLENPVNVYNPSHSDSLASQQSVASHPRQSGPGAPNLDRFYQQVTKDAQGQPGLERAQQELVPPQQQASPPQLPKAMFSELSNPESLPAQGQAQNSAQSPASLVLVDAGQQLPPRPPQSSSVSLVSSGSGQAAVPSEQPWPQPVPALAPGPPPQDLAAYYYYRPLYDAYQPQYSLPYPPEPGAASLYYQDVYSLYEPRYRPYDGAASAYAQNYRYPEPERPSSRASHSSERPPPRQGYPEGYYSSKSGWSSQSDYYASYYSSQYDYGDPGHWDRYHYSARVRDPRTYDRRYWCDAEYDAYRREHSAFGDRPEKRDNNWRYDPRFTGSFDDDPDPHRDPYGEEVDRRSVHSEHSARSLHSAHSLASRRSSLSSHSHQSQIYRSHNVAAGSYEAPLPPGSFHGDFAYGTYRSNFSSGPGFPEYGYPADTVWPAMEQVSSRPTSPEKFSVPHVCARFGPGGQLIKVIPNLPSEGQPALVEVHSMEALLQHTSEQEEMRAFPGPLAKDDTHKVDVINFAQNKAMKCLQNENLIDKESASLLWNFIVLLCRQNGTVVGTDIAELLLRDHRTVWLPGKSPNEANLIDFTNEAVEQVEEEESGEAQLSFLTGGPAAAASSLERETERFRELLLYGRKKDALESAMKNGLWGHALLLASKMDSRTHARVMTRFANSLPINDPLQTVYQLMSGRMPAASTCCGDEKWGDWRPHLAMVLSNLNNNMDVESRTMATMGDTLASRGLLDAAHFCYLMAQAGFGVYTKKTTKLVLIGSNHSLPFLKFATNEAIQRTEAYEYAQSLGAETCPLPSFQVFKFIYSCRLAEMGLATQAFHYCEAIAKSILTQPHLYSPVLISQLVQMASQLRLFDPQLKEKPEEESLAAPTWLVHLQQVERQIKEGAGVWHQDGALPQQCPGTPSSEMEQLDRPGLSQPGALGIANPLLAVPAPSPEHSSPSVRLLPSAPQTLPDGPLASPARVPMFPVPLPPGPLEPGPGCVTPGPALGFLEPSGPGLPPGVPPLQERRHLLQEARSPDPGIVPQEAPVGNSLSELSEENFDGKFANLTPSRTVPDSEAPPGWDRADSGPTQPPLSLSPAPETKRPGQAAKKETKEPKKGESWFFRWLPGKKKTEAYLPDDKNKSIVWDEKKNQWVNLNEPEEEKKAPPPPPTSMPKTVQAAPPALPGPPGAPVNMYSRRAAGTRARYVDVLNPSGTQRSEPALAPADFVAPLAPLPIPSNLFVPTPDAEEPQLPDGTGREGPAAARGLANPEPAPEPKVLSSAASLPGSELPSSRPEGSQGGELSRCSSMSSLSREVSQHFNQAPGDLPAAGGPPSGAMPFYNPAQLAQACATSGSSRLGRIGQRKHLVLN
Sequence of UniProt Q9UKM9 (Q9UKM9 whole entry, looked up): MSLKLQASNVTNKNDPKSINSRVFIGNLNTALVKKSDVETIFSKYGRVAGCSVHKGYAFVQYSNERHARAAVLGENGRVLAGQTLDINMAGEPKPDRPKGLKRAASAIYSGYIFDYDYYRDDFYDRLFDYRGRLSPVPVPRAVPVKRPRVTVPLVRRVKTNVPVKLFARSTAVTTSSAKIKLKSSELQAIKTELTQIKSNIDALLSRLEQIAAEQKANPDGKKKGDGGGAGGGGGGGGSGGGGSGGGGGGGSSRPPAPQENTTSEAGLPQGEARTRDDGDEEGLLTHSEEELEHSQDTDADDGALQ
Sequence of UniProt O00560 (O00560 whole entry, looked up): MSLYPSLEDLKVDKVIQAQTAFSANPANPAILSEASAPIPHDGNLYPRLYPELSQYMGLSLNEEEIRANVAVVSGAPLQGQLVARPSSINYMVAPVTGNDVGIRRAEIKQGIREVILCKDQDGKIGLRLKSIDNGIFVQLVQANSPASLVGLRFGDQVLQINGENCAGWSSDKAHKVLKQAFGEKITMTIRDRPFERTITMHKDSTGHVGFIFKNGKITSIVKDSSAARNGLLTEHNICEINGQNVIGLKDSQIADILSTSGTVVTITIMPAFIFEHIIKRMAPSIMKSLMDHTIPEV
Sequence of UniProt Q8N0T1 (Q8N0T1 whole entry, looked up): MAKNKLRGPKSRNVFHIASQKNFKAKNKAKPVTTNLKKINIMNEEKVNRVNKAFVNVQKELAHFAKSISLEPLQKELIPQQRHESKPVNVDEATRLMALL

Target	log2 fold change
RPL38 (UniProt P63173)	0.01 (inactive)
RNF167 (UniProt Q9H6Y7)	0.015 (inactive)
SESN2 (UniProt P58004)	0.034 (inactive)
SEC31A (UniProt O94979)	-0.11 (inactive)
RBM27 (UniProt Q9P2N5)	0.023 (inactive)
RAVER1 (UniProt E9PAU2)	0.033 (inactive)
ROCK1 (UniProt Q13464)	0.013 (inactive)
SDCBP (UniProt O00560)	0.139 (inactive)
RMC1 (UniProt Q96DM3)	0.03 (inactive)
REL (UniProt Q04864)	-0.095 (inactive)
RAB8B (UniProt Q92930)	-0.009 (inactive)
RPS20 isoform 2 (UniProt P60866)	0.012 (inactive)
RAC1 (UniProt P63000)	0.036 (inactive)
SEC16A isoform 5 (UniProt O15027)	-0.062 (inactive)
RPRD1B (UniProt Q9NQG5)	-0.021 (inactive)
ROCK2 (UniProt O75116)	-0.052 (inactive)
RALY (UniProt Q9UKM9)	0.001 (inactive)
SETD3 (UniProt Q86TU7)	0.011 (inactive)
RBIS (UniProt Q8N0T1)	0.019 (inactive)
RBM26 isoform 2 (UniProt Q5T8P6)	0.032 (inactive)

What follows are targets tested with CC(=O)c1cnc2ccc(-c3cc(Cl)c(O)c(Cl)c3)nc2c1N[C@H]1CC[C@H](CN(C)C)CC1 in the same assay as above.
How it was run: as §1

Target	log2 fold change
RPS12 (UniProt P25398)	0.051 (inactive)
RUNX1 isoform 8 (UniProt Q01196)	-0.207 (inactive)
RAB9A (UniProt P51151)	-0.001 (inactive)
RPS9 (UniProt P46781)	0.108 (inactive)
SCG3 (UniProt Q8WXD2)	-0.107 (inactive)
RNPEP (UniProt Q9H4A4)	0.02 (inactive)
SCCPDH (UniProt Q8NBX0)	0.031 (inactive)
RABGGTA (UniProt Q92696)	-0.02 (inactive)
RRAGB (UniProt Q5VZM2)	0.08 (inactive)
RPS21 (UniProt P63220)	0.055 (inactive)
RPP25L (UniProt Q8N5L8)	-0.004 (inactive)
SCAF11 (UniProt Q99590)	0.714 (active)
RGS10 (UniProt O43665)	-0.024 (inactive)
RPL38 (UniProt P63173)	0 (inactive)
RNF167 (UniProt Q9H6Y7)	0.039 (inactive)
SESN2 (UniProt P58004)	0 (inactive)
SEC31A (UniProt O94979)	0.005 (inactive)

Target	log2 fold change
RBM27 (UniProt Q9P2N5)	-0.338 (active)
RAVER1 (UniProt E9PAU2)	-0.308 (inactive)
ROCK1 (UniProt Q13464)	0.015 (inactive)
SDCBP (UniProt O00560)	-0.02 (inactive)
RMC1 (UniProt Q96DM3)	-0.026 (inactive)
REL (UniProt Q04864)	-0.017 (inactive)
RAB8B (UniProt Q92930)	0 (inactive)
RPS20 isoform 2 (UniProt P60866)	0.02 (inactive)
RAC1 (UniProt P63000)	0.038 (inactive)
SEC16A isoform 5 (UniProt O15027)	-0.069 (inactive)
RPRD1B (UniProt Q9NQG5)	-0.017 (inactive)
ROCK2 (UniProt O75116)	-0.137 (inactive)
RALY (UniProt Q9UKM9)	-0.21 (inactive)
SETD3 (UniProt Q86TU7)	-0.018 (inactive)
RBIS (UniProt Q8N0T1)	-0.109 (inactive)
RBM26 isoform 2 (UniProt Q5T8P6)	-0.179 (inactive)

Source: the supplement of paper PMC10849652
